A selection: hits, their analogues and other compounds. The true share with any hit is near 3.5%.
TEAD-YAP block: TEAD-YAP interaction inhibition | inhibition, % at 9.12 µM | hit rate 1.4% among 640,000 | HEK-TIYL cells, TEAD-Gal4/YAP UAS-luciferase luminescence; in the data active = inhibition above about 32%;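 also: 0% = median of test compound wells and 100% = reference inhibitor wells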
MITF primary: blocks human microphthalmia-associated transcription factor. hit rate 0.91% among 650,000. AID 1259374. O75030. inhibition, % at 2.6 µM. AlphaScreen MITF homodimerization, bead proximity signal; in the data active = inhibition above about 50%;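 also: 0% = vehicle wells with protein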
GPR151 activ: activates the human receptor GPR151 | PathHunter beta-arrestin GPR151 cells, luminescence | AID 1508602 | Q8TDV0 | activation, % at 11.2 µM | hit rate 1% among 650,000; in the data active = activation above about 4.9%;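 also: 0% = median of compound wells and 100% = cells with positive control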
FBW7 act: human FBW7 E3 ligase activation, primary screen; Q969H0; AlphaScreen FBW7–phospho-cyclin E peptide binding, activator screen; normalized activity (activation), % at 26.1 µM; hit rate 0.13% among 650,000; AID 1259310; in the data active = normalized activity above about 1.9%;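 also: purified mutant Fbw7 with reduced substrate affinity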
Target sequence (Q969H0 whole entry, looked up): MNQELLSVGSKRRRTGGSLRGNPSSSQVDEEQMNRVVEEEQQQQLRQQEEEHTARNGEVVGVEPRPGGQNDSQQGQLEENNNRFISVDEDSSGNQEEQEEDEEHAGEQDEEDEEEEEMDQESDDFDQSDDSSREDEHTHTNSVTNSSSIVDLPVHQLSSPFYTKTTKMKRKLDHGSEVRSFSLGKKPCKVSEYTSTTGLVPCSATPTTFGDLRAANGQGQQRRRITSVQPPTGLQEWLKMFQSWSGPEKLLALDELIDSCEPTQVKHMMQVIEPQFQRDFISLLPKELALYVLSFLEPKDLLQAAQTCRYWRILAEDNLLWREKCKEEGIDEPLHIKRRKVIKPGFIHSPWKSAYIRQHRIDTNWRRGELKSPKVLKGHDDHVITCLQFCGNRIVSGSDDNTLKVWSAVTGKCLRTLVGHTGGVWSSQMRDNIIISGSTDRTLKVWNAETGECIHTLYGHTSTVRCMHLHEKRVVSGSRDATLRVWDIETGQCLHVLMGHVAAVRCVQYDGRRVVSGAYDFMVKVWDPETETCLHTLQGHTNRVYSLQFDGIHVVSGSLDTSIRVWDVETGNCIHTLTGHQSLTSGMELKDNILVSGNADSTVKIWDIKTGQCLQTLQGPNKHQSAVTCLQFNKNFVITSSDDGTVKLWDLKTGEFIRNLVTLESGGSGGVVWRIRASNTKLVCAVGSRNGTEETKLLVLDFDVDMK
* hit, by the source's call; ! = repeats disagree.

What do the screens show for `COc1ccc(-c2nc(C(N)=O)c3[nH]c(=O)n(-c4ccccc4OC)c3n2)cc1`?
TEAD-YAP block: 48*; MITF primary: 5; GPR151 activ: 1; FBW7 act: 0

How did CC(C)(C)c1ccc(C(=O)Nc2ccc(S(=O)(=O)N3CCCCC3c3cccnc3)cc2)cc1 (configuration not stated) do in these assays?
TEAD-YAP block: 43*; MITF primary: -8; GPR151 activ: -1; FBW7 act: 0

Results for CCOc1cc(C(=O)OCCOc2ccccc2C(C)=O)cc(Cl)c1O ?
TEAD-YAP block: -7; MITF primary: -1; GPR151 activ: 0; FBW7 act: 0

Results for COc1ccc2c(c1)CCC2C(=O)Nc1cc(Nc2ccccc2C(N)=O)ccn1 (configuration not stated) ?
TEAD-YAP block: 13; MITF primary: -2; GPR151 activ: 0; FBW7 act: 0

How did COc1ccc(CC(=O)Nc2nc3c(s2)C(=O)CC(C)(C)C3)cc1 do in these assays?
TEAD-YAP block: 1; MITF primary: -5; GPR151 activ: 0; FBW7 act: 0

How did COc1ccccc1N1CCN(Cc2cc(Br)c(O)c3ncccc23)CC1 do in these assays?
TEAD-YAP block: 81*; MITF primary: 43; GPR151 activ: 0; FBW7 act: -1

Results for CC(=O)NC(CC(C)C)c1nc2cccnc2n1C(C)C (configuration not stated) ?
TEAD-YAP block: 4; MITF primary: -4; GPR151 activ: 1; FBW7 act: 0

What do the screens show for `C=CCc1ccccc1OCC(O)Cn1c(C)nc2ccccc21` (configuration not stated)?
TEAD-YAP block: 40*; MITF primary: 3; GPR151 activ: 4; FBW7 act: 0

How did O=C(NCc1ccccc1)c1ccnc(Nc2ccc(N3CCOCC3)cc2)c1 do in these assays?
TEAD-YAP block: 1; MITF primary: 21; GPR151 activ: 0; FBW7 act: 0

How did N#Cc1c(NC(=O)CN2CCN(c3ccccc3)CC2)sc2c1CCC2 do in these assays?
TEAD-YAP block: 2; MITF primary: 8; GPR151 activ: 0; FBW7 act: 0

What do the screens show for `Cc1ccc(C2=NN=C(NC(=O)CSc3nnc(C)s3)SC2)cc1`?
TEAD-YAP block: 55*; MITF primary: 13; GPR151 activ: -1; FBW7 act: 0

What do the screens show for `O=C1CC(c2cccc([N+](=O)[O-])c2)c2c(ccc3ccccc23)N1` (configuration not stated)?
TEAD-YAP block: 61*; MITF primary: -5; GPR151 activ: 1; FBW7 act: 0

How did NC(=O)c1ccccc1NC(=O)c1ccc(Cn2nnc3ccccc32)cc1 do in these assays?
TEAD-YAP block: 56*; MITF primary: 4; GPR151 activ: 0; FBW7 act: 0

Results for CC(=O)N1CCc2cc(Br)cc(S(=O)(=O)N3CCCCC3)c21 ?
TEAD-YAP block: -4; MITF primary: 15; GPR151 activ: 1; FBW7 act: 0

What do the screens show for `C[C@@H](O)[C@@H]1NC(=O)[C@@H]2C[C@H](NC(=O)Nc3cccc(Cl)c3Cl)CN2C1=O`?
TEAD-YAP block: 9; MITF primary: 16; GPR151 activ: 0; FBW7 act: 0

How did COc1ccccc1C(=O)N/N=C/c1cc([N+](=O)[O-])cc(OC)c1O do in these assays?
TEAD-YAP block: -21; MITF primary: -10; GPR151 activ: -1; FBW7 act: 1

What do the screens show for `Cc1nc2ccccn2c1C(=O)N1CCOC(c2ccccc2)C1` (configuration not stated)?
TEAD-YAP block: -2; MITF primary: 20; GPR151 activ: 1; FBW7 act: 1

How did N#Cc1cc2c(N)c(C(=O)Nc3cccc(C(F)(F)F)c3)sc2nc1N do in these assays?
TEAD-YAP block: 0; MITF primary: 17; GPR151 activ: 0; FBW7 act: 0

What do the screens show for `CCCC(=O)NC(c1ccc(OC)c(OC)c1)c1ccc2cccnc2c1O` (configuration not stated)?
TEAD-YAP block: 88*; MITF primary: 45; GPR151 activ: 0; FBW7 act: -2

How did COc1ccc(C(=O)c2sc3nc4c(cc3c2N)C(=O)CCC4)cc1 do in these assays?
TEAD-YAP block: -4; MITF primary: -12; GPR151 activ: 2; FBW7 act: 0

Results for COc1ccccc1/C=C1/SC(=S)N(CCCCCC(=O)O)C1=O ?
TEAD-YAP block: 58*; MITF primary: 2; GPR151 activ: -1; FBW7 act: 0

How did CCCNc1cc(C)nc(-c2ccc(C(=O)N3CCN(C)CC3)cc2)n1 do in these assays?
TEAD-YAP block: -43; MITF primary: -6; GPR151 activ: -2; FBW7 act: 0

How did CCc1ccc(OCC(=O)Nc2cc(C)on2)cc1 do in these assays?
TEAD-YAP block: -51; MITF primary: 4; GPR151 activ: -1; FBW7 act: 0

Results for Brc1cccc(C2Nc3cccc4cccc(c34)N2)c1 ?
TEAD-YAP block: -11; MITF primary: -4; GPR151 activ: 0; FBW7 act: 1

What do the screens show for `O=S(=O)(NCc1csc(-c2cccs2)n1)c1ccc(-c2ccccn2)s1`?
TEAD-YAP block: 2; MITF primary: 10; GPR151 activ: 1; FBW7 act: 2.1*

What do the screens show for `CC(=O)NCC1(c2ccccc2)SC(NC(C)=O)=NN1C(C)=O` (configuration not stated)?
TEAD-YAP block: 60*; MITF primary: 16; GPR151 activ: 0; FBW7 act: 0

What do the screens show for `COc1ccccc1NC(=O)NCCCNc1nc2cc3c(cc2cc1C#N)OCO3`?
TEAD-YAP block: 65*; MITF primary: -6; GPR151 activ: 0; FBW7 act: 0

Results for Oc1cccc2ccc(/C=N/Nc3ccc4ccccc4n3)nc12 ?
TEAD-YAP block: 33*; MITF primary: -10; GPR151 activ: -3; FBW7 act: 0

What do the screens show for `Cc1ccc(C)c(OCC(=O)Nc2nccs2)c1`?
TEAD-YAP block: -14; MITF primary: 12; GPR151 activ: -2; FBW7 act: 0

What do the screens show for `CCC(=O)NC(c1ccc(OC)c(OC)c1)c1cc(Cl)c2cccnc2c1O` (configuration not stated)?
TEAD-YAP block: 46*; MITF primary: 28; GPR151 activ: 0; FBW7 act: 0

Results for Cc1cc(NCc2ccccc2)nc(Nc2ccc(-n3ccnc3)cc2)n1 ?
TEAD-YAP block: 35*; MITF primary: -2; GPR151 activ: 1; FBW7 act: 0

How did Cc1ccc2nc(/C(C#N)=C/c3cc([N+](=O)[O-])ccc3O)[nH]c2c1 do in these assays?
TEAD-YAP block: -4; MITF primary: 11; GPR151 activ: 0; FBW7 act: 0

How did CNC(=O)c1ccccc1Nc1cc(NC(=O)Cc2cccs2)ncc1C(F)(F)F do in these assays?
TEAD-YAP block: 74*; MITF primary: 8; GPR151 activ: -1; FBW7 act: 0

How did COc1ccc(C(=O)[C@@H]2[C@@H](c3cccnc3)C(C#N)(C#N)[C@H]3C=Cc4ccccc4N23)cc1 do in these assays?
TEAD-YAP block: 58*; MITF primary: 12; GPR151 activ: 3; FBW7 act: 0

Results for Cc1cc(/C=C2\SC(=Nc3ccccc3Cl)NC2=O)c(C)n1-c1ccccc1 ?
TEAD-YAP block: 48*; MITF primary: -2; GPR151 activ: 2; FBW7 act: 0

Results for Nc1ccccc1C(=O)NCCc1ccccc1 ?
TEAD-YAP block: 63*; MITF primary: -6; GPR151 activ: -5; FBW7 act: 0

How did COc1ccc(C2NC(=S)NC(C)=C2C(=O)c2ccccc2)cc1 (configuration not stated) do in these assays?
TEAD-YAP block: 57*; MITF primary: 17; GPR151 activ: -2; FBW7 act: 0
